Rows were chosen to be rich in hits. Some 12% of all compounds tested hit in one or more screens of this group.
D1 mod = allosteric modulators of human D1 dopamine receptor. P21728. HEK293 D1, CRE-luciferase, dopamine EC30 potentiation; actives deviate in either direction. B-score at 10 µM. 58,000 compounds, 5.9% hits;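 active = luminescence count or its row- and column-corrected plate score outside the 99.7% band of the plate's sample wells, on either side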
Target sequence (P21728 whole entry, looked up): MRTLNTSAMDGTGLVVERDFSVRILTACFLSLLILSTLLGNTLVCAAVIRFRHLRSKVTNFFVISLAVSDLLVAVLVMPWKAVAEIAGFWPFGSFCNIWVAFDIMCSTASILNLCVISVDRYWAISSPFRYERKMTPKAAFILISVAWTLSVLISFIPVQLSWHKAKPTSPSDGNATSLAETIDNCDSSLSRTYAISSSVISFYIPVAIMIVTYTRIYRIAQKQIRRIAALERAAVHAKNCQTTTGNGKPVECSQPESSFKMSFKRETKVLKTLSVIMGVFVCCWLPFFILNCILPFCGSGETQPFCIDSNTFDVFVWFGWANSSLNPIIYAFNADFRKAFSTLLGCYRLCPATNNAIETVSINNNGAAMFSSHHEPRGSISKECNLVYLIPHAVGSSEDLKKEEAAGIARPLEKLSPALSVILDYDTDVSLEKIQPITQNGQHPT
DAT uptake mod = changed human dopamine transporter uptake under cocaine IC80. LLC-PK1 hDAT cells, [14C]-dopamine uptake with cocaine IC80; actives deviate in either direction. B-score at 10 µM. 110,000 compounds, 1.3% hits. AID 449768;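 active = Z score or B-score, a plate-position-corrected score, falls beyond the plate's 99.7% confidence bounds, in either direction; inactive = both scores lie inside the 99.7% bounds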;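 also: scored against the spread of the other compound wells on the same plate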
PLAP act = activators of human placental alkaline phosphatase; 96,000 compounds, 1.2% hits; AID 696; activation fold at 20 µM; purified PLAP enzyme, luminescent substrate read-out; hits give high values; P05187; in the data active = activation fold above about 2
Cav32 inh = blocks human Cav3.2 T-type calcium channel | O95180 | Cav3.2-expressing cells, Fluo-4 calcium fluorescence FDSS; hits give low values | B-score at 10 µM | 100,000 compounds, 4% hits | AID 449739;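 active = single-dose well whose peak fluorescence ratio is a statistical outlier from its plate by either plate-standardised score or position-corrected B-score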
PostGolgi yeast = growth inhibition of a yeast mutant, post-Golgi transport screen | inhibition, % at 10 µM | 98,000 compounds, 0.9% hits | AID 739 | post-Golgi transport phenotypic cell assay;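 also: yeast cells grown in 1536-well plates; yeast grown about 18 h at 30C before absorbance read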
PostGolgi ctrl = yeast control strain growth, post-Golgi counter-screen; efflux-deficient yeast background strain, growth absorbance A615, 16 h; inhibition, % at 10 µM; 98,000 compounds, 5% hits; AID 738
* marks the source's active call; other numbers are inactive results. Rule as the data show it, unless noted: active = inhibition above about 30%; inactive = the rest.

Results for CCCN1Cc2cccc(C(=O)Nc3ccc(OC)c(OC)c3)c2C1=O ?
D1 mod: 3.8*

How did C=CCNC(=O)CN(c1cccc(Br)c1)S(C)(=O)=O do in these assays?
D1 mod: -0.2; DAT uptake mod: -0.088; PLAP act: 0.9; Cav32 inh: -0.11; PostGolgi yeast: -7; PostGolgi ctrl: -1

Results for N=c1c(C(=O)NC2CCCCC2)cc2c(=O)n3ccccc3nc2n1CCN1CCOCC1 ?
D1 mod: 0.22

What do the screens show for `Cc1ccccc1COCCN1CCN(S(=O)(=O)c2ccccc2)CCC1=O`?
DAT uptake mod: -0.1; Cav32 inh: -1.3

What do the screens show for `CCOC(=O)c1ccc(N2C(=O)c3n[nH]c(C)c3C2c2cccnc2)cc1` (stereo not drawn)?
D1 mod: 0.41; DAT uptake mod: 1.5; PLAP act: 2.3*; Cav32 inh: 0.66; PostGolgi yeast: 0; PostGolgi ctrl: 7

What do the screens show for `CC(C)COC(=O)c1cc(=O)[nH]c2ccccc12`?
D1 mod: 1.3; DAT uptake mod: -0.075; PLAP act: 1; Cav32 inh: -0.36; PostGolgi yeast: -19; PostGolgi ctrl: 8

Results for COc1cc(/C=N/N2CCN(C3c4ccccc4-c4ccccc43)CC2)ccc1O ?
DAT uptake mod: -1.8*; PLAP act: 1.3; Cav32 inh: 1.1; PostGolgi yeast: -17; PostGolgi ctrl: 21

What do the screens show for `O=C(O)c1ccc(Br)c(S(=O)(=O)N2CCCC2)c1`?
D1 mod: 0.51; DAT uptake mod: -0.36; PLAP act: 1; Cav32 inh: -0.19; PostGolgi yeast: 12; PostGolgi ctrl: 10

Results for CCN(CC)CC(C)OC(=O)COc1ccc(OC)cc1 (stereo not drawn) ?
DAT uptake mod: 0.16; Cav32 inh: -0.13

Results for O=C(O)c1[nH]nc2c1COc1ccccc1-2 ?
D1 mod: 0.012; DAT uptake mod: -1.9; PLAP act: 1.3; Cav32 inh: -1.1; PostGolgi yeast: 6; PostGolgi ctrl: 2

What do the screens show for `Cc1cc2c3c(c1)C1(C(=O)N3C(C)(C)CC2C)C(C#N)=C(N)Oc2cc(O)ccc21` (stereo not drawn)?
D1 mod: -0.44; DAT uptake mod: 0.73; PLAP act: 1.4; Cav32 inh: -2.8; PostGolgi yeast: 0; PostGolgi ctrl: 17

What do the screens show for `Cc1ccc2c(c1)N(CCC(=O)NCC1COc3ccccc3O1)C(=O)CO2` (stereo not drawn)?
D1 mod: -0.11; DAT uptake mod: 0.38; PLAP act: 2.2*; Cav32 inh: -2.8; PostGolgi yeast: -4; PostGolgi ctrl: 3

Results for CCc1ccc(-c2nc(CN3CCC(C(=O)NCc4ccc(F)cc4)CC3)c(C)o2)cc1 ?
D1 mod: -0.28; DAT uptake mod: -0.51; PLAP act: 1.8; Cav32 inh: -7.3*; PostGolgi yeast: 0; PostGolgi ctrl: 17

What do the screens show for `O/N=C(\c1ccc(Cl)cc1)c1cc2ccccc2o1`?
PLAP act: 1; PostGolgi yeast: 15; PostGolgi ctrl: 34*

How did CC(C)c1ccc(-c2cc(C(=O)N3N=C(C(F)F)CC3(O)C(F)F)c3ccccc3n2)cc1 (stereo not drawn) do in these assays?
DAT uptake mod: -0.35; PLAP act: 2.1*; Cav32 inh: -2.2; PostGolgi yeast: 1; PostGolgi ctrl: 23

What do the screens show for `Cc1cccc(C)c1N1CCN(c2nc(N(C)C)oc(=O)c2C#N)CC1`?
DAT uptake mod: 0.035; PLAP act: 0.8; Cav32 inh: 0.28; PostGolgi yeast: 1; PostGolgi ctrl: 4

Results for Cc1cccc(NC(=O)C2CCCN2S(=O)(=O)c2cccc3cccnc23)c1 (stereo not drawn) ?
D1 mod: 0.72; DAT uptake mod: 1.2; PLAP act: 0.8; Cav32 inh: -0.17; PostGolgi yeast: -2; PostGolgi ctrl: 20

How did COc1cccc(C(=O)N(Cc2ccc(N(C)C)cc2)C2CCS(=O)(=O)C2)c1 (stereo not drawn) do in these assays?
D1 mod: 0.063; DAT uptake mod: 2.6*; PLAP act: 1.1; Cav32 inh: 0.78; PostGolgi yeast: 4; PostGolgi ctrl: 5

What do the screens show for `C=CCc1c(C)nc(SCC(=C)C)[nH]c1=O`?
D1 mod: 1.8; DAT uptake mod: 0.91; PLAP act: 0.9; Cav32 inh: 1.2; PostGolgi yeast: 6; PostGolgi ctrl: 5

How did O=C(/C=C/c1ccc(Cl)cc1)c1cccnc1 do in these assays?
DAT uptake mod: -0.56; PLAP act: 0.8; PostGolgi yeast: 39*; PostGolgi ctrl: 16
